The target of experiment [1] is Lysine-specific demethylase 5B (Homo sapiens) (UniProt Q9UGL1). Description: Optimization screen for KDM5B Histone Demethylases FDH coupled qHTS against the LOPAC library (AID 1347166). Note: 0% is about no effect. A digest of the protocol:
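KDM5BDeltaAP (200nM final) preincubated 10 min with compound, then 12.5uM H3K4Me3, 25uM a-ketoglutarate, ascorbate, Fe(II), NAD+ and FDH added; 50mM HEPES pH 7.5, 0.01% Tween-20. NADH fluorescence (340/450 nm) change over 30 min, room temperature.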

Experiment [2] in a line: qHTS to identify inhibitors of the type 1 interferon - major histocompatibility complex class I in skeletal muscle: primary screen against the NCATS LOPAC collection (AID 1347405).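 Note: lytic HiBiT luminescence reporting HLA-B protein level; % is set by controls: 0 for no effect and ±100 for the full control effect.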 A digest of the protocol: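 Luminescence from HiBiT fused to endogenous HLA-B in CRISPR-engineered human myoblasts served as the read-out. Cells received 4.0 ng/ml IFN-beta plus compound (seven concentrations, 1:4.3 steps, highest 46 uM final) for 24 hrs before lytic detection.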
(qHTS replaces the single test concentration by a dilution series.)

Experiment [3] is described as follows: qHTS to identify inhibitors of the type 1 interferon - major histocompatibility complex class I in skeletal muscle: primary screen against the NCATS Pharmaceutical Collection (AID 1347407).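 Note: luminescence of HiBiT knocked into endogenous HLA-B as interferon-induced MHC class I level; % is set by controls: 0 for no effect and ±100 for the full control effect.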 The gist of the method:
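Cells were seeded with 4 ng/ml IFN-beta, incubated 1 h, then dosed with compounds over eight 1:5 steps up to 46 uM final. After 24 h at 37 C, HiBiT lytic reagent was added and luminescence read after 10 min lysis in the dark.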

A short description of experiment [4]: qHTS for inhibitors of adenylyl cyclases using a fission yeast platform: a pilot screen against the NCATS LOPAC library (AID 1347410).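 Note: plate controls were DMSO vehicle for no effect and DPI positive control for full effect.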 A digest of the protocol:
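Growth medium went into the plates first, then compounds were pinned (final up to 57 µM), then CHP2027 yeast were added. Plates were incubated overnight (18 h) at 30C in the dark, and GFP was measured by laser scanning cytometry.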

Experiment [5] deals with Protein phosphatase 1D (Homo sapiens) (UniProt O15297). Description: RapidFire Mass Spectrometry qHTS Assay for Modulators of WT P53-Induced Phosphatase 1 (WIP1) (AID 1347424).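 Note: amount of dephosphorylated VEPPL-S-QETFS peptide product formed by WIP1; series mostly up to about 63 µM; plate controls were DMSO wells for no effect and GSK830371 inhibitor control at 10 µM for full effect.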 The gist of the method:
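10 nM WIP1 preincubated with compounds 1 hr at room temperature in pH 7.5 Tris buffer with 30 mM MgCl2, 1 mM TCEP; 2 uM VEPPL-pS-QETFS phosphopeptide for 5 min, formic acid quench; dephosphorylated product quantified by RapidFire MS against labelled standard.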

Experiment [6] has the same target. Description: Rhodamine-PBP qHTS Assay for Modulators of WT P53-Induced Phosphatase 1 (WIP1) (AID 1347425). Note: % of control where 0% means no effect. The gist of the method:
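Steps: enzyme with Rh-PBP sensor and compounds, room-temperature incubation of 1 hr, baseline read, addition of VEPPL-pS-QETFS (10 uM final), kinetic fluorescence reads at 525/598 nm. Activity equals final minus baseline signal.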

Experiment [7] in a line: Validation qHTS assay for inhibitors of Activation Induced Cytidine Deaminase (AID): UDG Counterscreen signal (AID 1347427). Note: 0% is about no effect. A digest of the protocol:
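Counterscreen read of UDG activity (2 U/mL, 4/3x) in the FRET deamination format with AID (1 uM, 4/3x), DJC20/DJC23 substrates (250 nM, 4x), 4 h at room temperature. NaOH stop, fluorescence at 560 ex/665 em.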

Experiment [8] addresses Single-stranded DNA cytosine deaminase (Homo sapiens) (UniProt Q9GZX7). Briefly: Validation qHTS assay for inhibitors of Activation Induced Cytidine Deaminase (AID): AID signal (AID 1347429). Note: % is set by controls: 0 for no effect and ±100 for the full control effect. The gist of the method: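 Fluorescence at 540 nm excitation and 590 nm emission reports ssDNA cytosine deamination by AID, with UDG in the same well. Compound-treated reactions ran 4 hr at room temperature with DJC20/DJC23 substrate, followed by 30 min NaOH treatment.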

Experiment [9] is described as follows: Primary qHTS for inhibitors of La Crosse Virus (LACV) - induced cell death in SH-SY5Y cells (AID 1508616).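 Note: top concentration of the series differs between compounds; 0% = infected DMSO wells and 100% = uninfected DMSO wells; higher means more rescue of cells from virus-induced death.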 A digest of the protocol:
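Protection against LACV-induced cell death is scored in SH-SY5Y cells exposed to compounds and virus (0.01 MOI) for 6 days. Data normalized to virus-infected DMSO wells and virus-free DMSO wells.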

Experiment [10] deals with Calcium and integrin-binding protein 1 (Homo sapiens) (UniProt Q99828). Briefly: Validation qHTS for Identification of Calcium Integrin Binding protein 1 (CIB1) Competitor (AID 1508618). Note: % is set by controls: 0 for no effect and ±100 for the full control effect. A digest of the protocol: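 In this qHTS validation, the LOPAC set (up to 114 uM) was tested for blocking CIB1 binding to a fluorescein-tagged alphaIIb peptide, with FP detection at 480/540 nm.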

Experiment [11] has the same target. Briefly: Primary qHTS for Identification of Calcium Integrin Binding Protein 1 (CIB1) Competitor (AID 1508620). The gist of the method:
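Fluorescence polarization competition: GST-tagged CIB1 (1 uM final) preincubated with compound 15 min at room temperature, then FITC-labelled alphaIIb peptide (100 nM final) added. After 15 min at room temperature, polarization read at Ex 480/Em 540.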

Experiment [12] is described as follows: qHTS to identify inhibitors of the type 1 interferon - major histocompatibility complex class I in skeletal muscle: primary screen against the NCATS Mechanism Interrogation Plate v5.0 (MIPE) Libary (AID 1347411).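 Note: plate controls were vehicle for no effect and reference inhibitor for full effect; nearly all actives have a fitted effect of over 65% in size.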 A digest of the protocol: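 Luminescence from HiBiT-tagged endogenous HLA-B*08:01 served as the MHC class I read-out. CRISPR-engineered C25cl48 human myoblasts received 4.0 ng/ml IFN-beta plus compound for 24 hrs, with an 11-point, 1:3 series topping at 46 uM final.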

In experiment [13] the test system is Zika virus NS2B-NS3 protease (linked construct). Description: Primary screen NINDS Rhodamine qHTS for Zika virus inhibitors (AID 1347160). Note: % is set by controls: 0 for no effect and ±100 for the full control effect; nearly all actives have a fitted effect of over 55% in size. The following applies: outcome: dose series up to 57.1 µM. The gist of the method:
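Percent inhibition, normalized to uninhibited and enzyme-free controls, is fitted to a 4-parameter Hill equation. Fluorescence change comes from a 15-min cleavage of 1.5 microM bis-peptide Rhodamine110 substrate by 25 nM linked NS2B-NS3 at room temperature.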

Experiment [14] in a line: Confirmatory screen NINDS Rhodamine qHTS for Zika virus inhibitors (AID 1347161).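 Note: purified Zika NS2B-NS3 protease with linked NS2B cofactor domain and Rhodamine110 peptide substrate; series mostly up to about 110 µM; plate controls were no-inhibitor control for no effect and no-enzyme control for full effect; nearly all actives have a fitted effect of over 60% in size.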 A digest of the protocol:
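In 10 mM Tris-HCl pH 8.0 containing 0.01% Tween 20, linked NS2B-NS3 protease (25 nM final) is exposed to test compounds for 15 min. Cleavage of 1.5 microM Rhodamine110 substrate is tracked by fluorescence over 15 min.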

Experiment [15] in a line: Vero cells viability qHTS for Zika virus inhibitors (AID 1347167). Note: % is set by controls: 0 for no effect and ±100 for the full control effect. The gist of the method: (§1)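 Cells seeded at 2.5 x 10^5 cells/mL in DMEM with 4% FBS and attached overnight at 37 degrees C, then exposed to compound for 24 to 48 hours. Viability read as ATP content by CellTiter Glo luminescence.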
The nature of experiment [16]: HepG2 cells viability qHTS for Zika virus inhibitors (AID 1347168). Note: % is set by controls: 0 for no effect and ±100 for the full control effect. A digest of the protocol:
as §1

The nature of experiment [17]: Confirmatory qHTS for small molecule stabilizers of the endoplasmic reticulum resident proteome: Secreted ER Calcium Modulated Protein (SERCaMP) assay (AID 1508628). Note: potency is the fitted concentration of half-maximal effect; nearly all actives have a fitted effect of over 40% in size. The gist of the method:
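SH-SY5Y cells stably expressing GLuc-SERCaMP, treated 16 h with compound (primary 1.53, 7.67, 38.3 uM; confirmation 11 concentrations, up to 76.6 uM), then 100 nM thapsigargin for 4 h. Secreted Gaussia luciferase in medium read by coelenterazine luminescence.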

A number with no mark means an inactive call. Inconclusive results are not listed. Calls of active or inactive are those of the source. Calls come from the whole dose curve; as a rule, active = well fitted curve in the direction sought with a large enough effect; inconclusive = small, poorly fitted or top-dose-only effect, or another doubt; inactive = no such curve, though single readings can be large; an effect the other way counts as inactive or inconclusive.

Sequence of Protein phosphatase 1D (Homo sapiens) (O15297 whole entry, looked up): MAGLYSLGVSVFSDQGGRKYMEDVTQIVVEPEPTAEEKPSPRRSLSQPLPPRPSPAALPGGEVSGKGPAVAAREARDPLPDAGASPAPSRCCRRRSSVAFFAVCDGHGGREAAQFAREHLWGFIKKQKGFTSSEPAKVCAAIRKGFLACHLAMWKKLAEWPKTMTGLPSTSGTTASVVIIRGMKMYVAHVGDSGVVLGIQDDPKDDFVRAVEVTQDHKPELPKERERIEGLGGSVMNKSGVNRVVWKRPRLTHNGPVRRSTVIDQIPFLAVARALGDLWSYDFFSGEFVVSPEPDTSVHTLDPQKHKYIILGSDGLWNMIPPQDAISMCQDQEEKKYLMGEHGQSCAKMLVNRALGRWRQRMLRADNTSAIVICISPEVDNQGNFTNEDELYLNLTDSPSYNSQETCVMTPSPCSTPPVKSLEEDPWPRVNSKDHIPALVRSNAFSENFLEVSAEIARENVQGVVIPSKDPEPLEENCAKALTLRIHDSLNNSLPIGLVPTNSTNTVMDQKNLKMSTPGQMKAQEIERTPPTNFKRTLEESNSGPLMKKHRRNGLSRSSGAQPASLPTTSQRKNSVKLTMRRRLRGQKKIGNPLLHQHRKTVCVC
Sequence of Single-stranded DNA cytosine deaminase (Homo sapiens) (Q9GZX7 whole entry, looked up): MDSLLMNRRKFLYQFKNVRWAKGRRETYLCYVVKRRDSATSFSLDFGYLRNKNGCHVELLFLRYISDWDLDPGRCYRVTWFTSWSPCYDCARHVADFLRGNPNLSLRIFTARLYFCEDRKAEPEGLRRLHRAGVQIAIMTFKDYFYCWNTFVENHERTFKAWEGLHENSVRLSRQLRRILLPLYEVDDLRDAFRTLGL
Sequence of Lysine-specific demethylase 5B (Homo sapiens) (Q9UGL1 whole entry, looked up): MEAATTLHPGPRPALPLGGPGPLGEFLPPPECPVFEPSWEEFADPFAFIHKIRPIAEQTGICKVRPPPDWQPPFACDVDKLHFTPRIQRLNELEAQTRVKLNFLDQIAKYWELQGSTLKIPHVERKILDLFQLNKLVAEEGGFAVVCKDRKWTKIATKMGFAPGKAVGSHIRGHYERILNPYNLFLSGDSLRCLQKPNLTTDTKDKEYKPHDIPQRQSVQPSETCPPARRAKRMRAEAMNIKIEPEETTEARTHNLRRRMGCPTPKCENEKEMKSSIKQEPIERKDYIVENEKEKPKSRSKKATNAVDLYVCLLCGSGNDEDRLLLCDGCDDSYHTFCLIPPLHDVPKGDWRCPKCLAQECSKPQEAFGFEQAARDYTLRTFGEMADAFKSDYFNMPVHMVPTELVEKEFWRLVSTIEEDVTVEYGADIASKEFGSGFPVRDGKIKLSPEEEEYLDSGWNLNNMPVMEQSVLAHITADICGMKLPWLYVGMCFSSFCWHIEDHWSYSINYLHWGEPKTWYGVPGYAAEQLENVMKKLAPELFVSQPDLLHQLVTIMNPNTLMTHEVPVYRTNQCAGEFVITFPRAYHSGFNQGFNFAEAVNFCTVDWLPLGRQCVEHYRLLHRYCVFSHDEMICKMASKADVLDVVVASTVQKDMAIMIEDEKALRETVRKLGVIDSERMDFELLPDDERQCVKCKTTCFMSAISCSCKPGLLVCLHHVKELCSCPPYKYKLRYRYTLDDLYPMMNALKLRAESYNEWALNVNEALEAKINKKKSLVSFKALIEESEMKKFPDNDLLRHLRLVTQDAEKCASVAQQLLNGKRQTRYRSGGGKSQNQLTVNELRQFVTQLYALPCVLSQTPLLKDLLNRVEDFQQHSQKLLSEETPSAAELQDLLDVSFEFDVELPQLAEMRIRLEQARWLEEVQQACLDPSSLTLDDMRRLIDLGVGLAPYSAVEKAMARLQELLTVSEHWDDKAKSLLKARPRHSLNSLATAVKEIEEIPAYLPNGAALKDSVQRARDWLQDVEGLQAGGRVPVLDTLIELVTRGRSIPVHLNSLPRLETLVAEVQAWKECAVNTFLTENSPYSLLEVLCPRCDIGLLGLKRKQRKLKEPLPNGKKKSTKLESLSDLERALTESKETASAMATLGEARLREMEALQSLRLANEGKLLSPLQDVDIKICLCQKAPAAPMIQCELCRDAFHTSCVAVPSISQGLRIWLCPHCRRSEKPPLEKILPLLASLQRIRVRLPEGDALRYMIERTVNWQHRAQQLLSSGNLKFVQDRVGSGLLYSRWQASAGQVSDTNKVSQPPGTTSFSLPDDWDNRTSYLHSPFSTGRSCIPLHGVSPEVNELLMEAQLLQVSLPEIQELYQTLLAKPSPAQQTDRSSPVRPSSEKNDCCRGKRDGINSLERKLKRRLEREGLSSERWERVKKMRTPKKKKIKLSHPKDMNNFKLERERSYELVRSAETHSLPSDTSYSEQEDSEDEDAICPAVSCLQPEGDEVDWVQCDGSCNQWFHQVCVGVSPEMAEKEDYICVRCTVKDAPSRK
Sequence of Calcium and integrin-binding protein 1 (Homo sapiens) (Q99828 whole entry, looked up): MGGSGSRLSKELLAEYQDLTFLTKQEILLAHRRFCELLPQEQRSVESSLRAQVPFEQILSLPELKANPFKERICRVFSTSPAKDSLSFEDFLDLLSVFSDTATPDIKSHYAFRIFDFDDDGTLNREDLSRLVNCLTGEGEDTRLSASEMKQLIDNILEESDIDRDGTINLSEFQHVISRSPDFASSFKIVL

As for `C[C@@H](O)[C@H]1C(=O)N2C(C(=O)O)=C(SCCN=CN)C[C@H]12`, the Potency result in experiment [1], in [2], in [3], in experiment [5], in experiment [8] and in experiment [9] was “inactive” in each case. The Potency entry in experiment [11] is “inactive”. The result in experiment [4], in experiment [6], in [7] and in experiment [10] was inactive.

Consider `O=C(O)CCCCCCCC(=O)O`, for which the Potency result in [1], in experiment [2], in experiment [3], in experiment [5], in experiment [8] and in [9] was “inactive” each time. Further, in experiment [11], the Potency entry was “inactive”. Moreover, the result in experiment [4], in experiment [6], in experiment [7] and in experiment [10] was inactive.

For `CCCN(CCC)C(=O)C(CCC(=O)O)NC(=O)c1ccccc1` (stereo not given), the Potency result in experiment [1], in experiment [2], in [3], in [12], in [5] and in experiment [8] was “inactive” each time. The Potency result in experiment [9] and in experiment [11] was “inactive” each time. Further, the compound was called inactive in experiment [4] and in [7].

With `C[N+](C)(C)CCCCCCCCCC[N+](C)(C)C`, the Potency result in experiment [1], in experiment [2], in experiment [3], in experiment [5], in experiment [8] and in experiment [9] was “inactive” each time. For the same compound, in [11], the Potency result was “inactive”. Also, the outcome in experiment [4], in experiment [6], in experiment [7] and in experiment [10] was inactive.

Regarding `COc1ccc(CCN(C)CCCC(C#N)(c2cc(OC)c(OC)c(OC)c2)C(C)C)cc1OC` (stereo not given), the Potency entry in [1], in experiment [2], in [3], in experiment [5], in experiment [8] and in experiment [9] was “inactive” in each case. The Potency entry in experiment [11] was “inactive”. Besides, the result in [4], in experiment [6], in experiment [7] and in experiment [10] was inactive.

For `COC(=O)[C@H]1[C@H]2C[C@@H]3c4[nH]c5cc(OC)ccc5c4CCN3C[C@H]2C[C@@H](OC(=O)c2cc(OC)c(OC)c(OC)c2)[C@@H]1OC`, the call in experiment [13], in [15], in [16], in experiment [4], in [7] and in [10] was inactive. The Potency result in [14], in experiment [3], in [5], in [8], in experiment [9] and in experiment [11] was “inactive” in each case. In [17], the Potency was 15.8 µM (active).

Turning to `CO[C@@]1(NC(=O)CSCC#N)C(=O)N2C(C(=O)O)=C(CSc3nnnn3C)CS[C@@H]21`, the Potency entry in experiment [1], in experiment [2], in experiment [3], in experiment [5], in experiment [8] and in experiment [9] was “inactive” in each case. Moreover, the compound was called inactive in [4], in experiment [6] and in experiment [7].

In the case of `CNCCCN1c2ccccc2CCc2ccccc21`, the Potency entry in experiment [1], in [2], in [3], in experiment [5], in experiment [8] and in experiment [9] was “inactive” each time. Moreover, the Potency entry in experiment [11] is “inactive”. The result in experiment [4], in [6], in experiment [7] and in [10] was inactive.

Consider `NC(Cc1ccc(Cl)cc1)C(=O)O` (stereo not given), for which the Potency entry in experiment [1], in experiment [2], in experiment [8] and in experiment [9] was “inactive” in each case. The activity change, negative = inhibition in [3] is 1.91% [at 0.727 µM]; in experiment [5], 4.3% [at 0.505 µM]; in experiment [6], -2.63% [at 0.575 µM]; in experiment [11] it was -1.79% [at 1.07 µM]. The outcome in experiment [4], in [7] and in [10] was inactive.

`O=C1CC2(CCCC2)CC(=O)N1CCCCN1CCN(c2ncccn2)CC1`: the Potency result in experiment [1], in [2], in experiment [3], in experiment [5], in experiment [8] and in experiment [9] was “inactive” each time. In [11], the Potency result was “inactive”. For the same compound, the result in experiment [4], in experiment [6], in [7] and in experiment [10] was inactive.

`CCN(CC)CCNC(=O)c1cc(S(C)(=O)=O)ccc1OC`: the Potency result in experiment [1], in experiment [2], in experiment [3], in [5], in experiment [8] and in [9] was “inactive” each time. Also, in experiment [11], the Potency result was “inactive”. Besides, the call in [4], in [6], in [7] and in experiment [10] was inactive.

The values are drawn from PubChem BioAssay (NCATS).
